Reference: PubChem BioAssay (Tox21)
A number with no mark means an inactive call. Calls of active or inactive are those of the source. Calls follow the shape of the dose curve; as a rule, active = well fitted curve in the direction sought with a large enough effect in the repeat runs; inconclusive = weak or mixed curves; inactive = flat fitted curve, though single readings scatter.

assay: qHTS assay to test for compound auto fluorescence at 590 nm (red) in HepG2 cells (AID 720674); conditions: HepG2 autofluorescence, red 540/590 nm, 1 h; series mostly up to 91.3 µM; fluorescence, relative to Rose Bengal: at the top concentration
Excerpt: U.S. Tox21 Program National Center for Advancing Translational Sciences [NCATS] NIH Chemical Genomics Center [NCGC] U.S. Environmental Protection Agency [EPA] National Institutes of Environmental Health Sciences [NIEHS] National Toxicology Program [NTP] U.S. Food and Drug Administration [FDA] Tox21 Assay Overview: Compound auto fluorescence often interferes with screening of the compound library against various biological targets and signaling pathways. Some of these compounds may have fluorophoric properties. Such properties may interfere with the assay outputs resulting in false positives and/or negatives. To decrease such complications and ensure the compound activities are relevant in terms of biological response, the Tox21 10K compound library was screened for auto fluorescence. From the fluorophores used as reporter signals in our screening assays, the auto fluorescence equivalencies of compounds against three fluorophores have been evaluated: Triamterene, Fluorescein and Rose Bengal sodium for blue, green and red fluorescence, respectively. The fluorescence intensities were measured using Excitation/Emission wavelengths at 405/460nm, 485/535nm and 540/590nm for blue, green and red labels, respectively. This assay includes the red fluorescence data.
Tox21 Assay Protocol Summary: 2,000 HepG2 cells in 5 uL of culture medium (MEM containing 10% FBS) per well were dispensed into black wall/clear bottom 1536-well plates using a Multidrop Combi Dispenser (ThermoFisher Scientific, Waltham, MA). The assay plates were incubated overnight at 37 C to allow cell attachment to the well bottom, followed by the transfer of 23 nL compound or DMSO vehicle by a pintool work station (Kalypsys , San Diego, CA). After the assay plates were incubated for 1 hr at 37 C and 5% CO2, fluorescence intensities in the assay plates were measured by an Envision (PerkinElmer, Shelton, CT) plate reader using three labels for measuring blue, green and red fluorescence at […] 460, 535 and 590 nm respectively.
% is scaled to controls: 0 for no effect and ±100 for the full control effect.

| SMILES | fluorescence, relative to Rose Bengal | outcome |
| --- | --- | --- |
| CC(C)C(Br)C(=O)NC(N)=O (stereo not given) | 0.786% [at 46 µM] |  |
| O=P(Cl)(Cl)Cl | 0.215% [at 95.7 µM] |  |
| O=C(O)CCCCCCNC1c2ccccc2CCc2ccccc21 | -0.0476% [at 46 µM] |  |
| O=c1c2ccccc2c(=O)c2c1cc(Cl)c1[nH]c3c([nH]c12)c(Cl)cc1c(=O)c2ccccc2c(=O)c13 | 0.0392% |  |
| CN(C)c1ccc(N)cc1 | -0.0407% |  |
| C#CC1(O)CCCCC1 | 0.196% |  |
| COP(=O)(OC)Oc1ccc([N+](=O)[O-])cc1 | -0.21% |  |
| CNC(=O)CSP(=O)(OC)OC | -0.0369% |  |
| CCCCON=O | 0.147% [at 95.7 µM] |  |
| CCCCC(CC)COC(=O)c1ccccc1C(=O)OCC(CC)CCCC (stereo not given) | -0.519% |  |
| Clc1c(Cl)c(Cl)c(Cl)c(Cl)c1Cl | -0.0012% [at 3.72 µM] |  |
| COC(=O)c1cc(Oc2ccc(Cl)cc2Cl)ccc1[N+](=O)[O-] | -0.193% |  |
| COc1ccc2c3c1O[C@H]1[C@H](O)CC[C@H]4[C@@H](C2)N(C)CC[C@@]341 | -0.114% |  |
| CCC1(CC)C(=O)N=C(O)NC1=O | 0.0681% |  |
| CSC(=O)c1c(C(F)F)nc(C(F)(F)F)c(C(=O)SC)c1CC(C)C | 0.299% |  |
| c1ccc2c(c1)cc1ccc3cccc4ccc2c1c34 | 0.124% [at 95.7 µM] |  |
| FC(F)C(F)(F)OCC(Cn1cncn1)c1ccc(Cl)cc1Cl (stereo not given) | 0.316% |  |
| COC(=O)c1ccccc1S(=O)(=O)NC(=O)Nc1nc(C)nc(OC)n1 | -0.163% |  |
| Brc1cccc(-c2ccccc2)c1 | 0.136% |  |
| CCN(CC)C(=O)N[C@@H]1C=C2c3cccc4[nH]cc(c34)C[C@@H]2N(C)C1 | 0.833% [at 46 µM] |  |

| SMILES | fluorescence, relative to Rose Bengal | outcome |
| --- | --- | --- |
| O=C(O)[C@H](O)[C@@H](O)C(=O)O | 0.0347% |  |
| CC(=O)[O-].CC(=O)[O-].CC(=O)[O-].[Cr+3] | 0.207% |  |
| COP(=O)(OC)O/C(=C\Cl)c1cc(Cl)c(Cl)cc1Cl | 0.0129% |  |
| CC(C)=CC1C(C(=O)OC(C#N)c2cccc(Oc3ccccc3)c2)C1(C)C (stereo not given) | 0.0117% |  |
| CCOP(=S)(NC(C)C)Oc1ccccc1C(=O)OC(C)C (stereo not given) | -0.0805% |  |
| CC1(C)C(C=C(Cl)Cl)C1C(=O)OC(C#N)c1ccc(F)c(Oc2ccccc2)c1 (stereo not given) | -0.223% |  |
| CC(C)N(C(=O)CCl)c1ccccc1 |  | inactive |
| O=C1C2(Cl)C3(Cl)C4(Cl)C(Cl)(Cl)C5(Cl)C3(Cl)C1(Cl)C5(Cl)C24Cl (stereo not given) |  | inactive |
| COP(=S)(NC(C)C)Oc1ccc(C)cc1[N+](=O)[O-] (stereo not given) | -0.0004% |  |
| CCNc1nc(NC(C)C(C)C)nc(SC)n1 (stereo not given) | -0.036% |  |
| CC(=O)[O-].CC(=O)[O-].O.O.[Zn+2] | -0.141% |  |
| CC(C)NCC(O)c1ccccc1Cl (stereo not given) | 0.382% [at 46 µM] |  |
| CC1=C2C[C@H]3[C@@H](CC=C4C[C@@H](O)CC[C@@]43C)[C@@H]2CC[C@]12O[C@@H]1C[C@H](C)CN[C@H]1[C@H]2C | -0.134% [at 46 µM] |  |
| CC(=O)[O][Sn]([c]1ccccc1)([c]1ccccc1)[c]1ccccc1 | -0.418% |  |
| O=S(=O)(NS(=O)(=O)C(F)(F)F)C(F)(F)F | 0.685% |  |
| CCC(C)Br (stereo not given) | -0.187% [at 95.7 µM] |  |
| CCOP(=O)(OCC)Oc1cc(C)nc(C(C)C)n1 | -0.0403% |  |
| c1cc[n+]2c(c1)-c1cccc[n+]1CC2 | 0.229% [at 46 µM] |  |
| COC(=O)N(OC)c1ccccc1COc1ccn(-c2ccc(Cl)cc2)n1 | 0.0712% |  |
| Oc1cccc(Cl)c1Cl | -0.153% |  |
